From the supplement of paper PMC11732987, “Enantioselective OTUD7B fragment discovery through chemoproteomics screening and high-throughput optimisation” (Communications Chemistry, 2025)

What was measured:
Assay in all cases: log2 ratio of Biotin-Ahx-Ub-VS probe labelling (fragment/DMSO); higher = less target engagement (more negative = stronger competition), active = hit call of the paper (q ≤ 0.05, log2 ratio ≤ -1)
Conditions in all cases: compound concentration: 200 uM; treatment time: 3 h
USP42 = molecular target: T1, USP42 (UniProt Q9H9J4)
T1 sequence (whole entry): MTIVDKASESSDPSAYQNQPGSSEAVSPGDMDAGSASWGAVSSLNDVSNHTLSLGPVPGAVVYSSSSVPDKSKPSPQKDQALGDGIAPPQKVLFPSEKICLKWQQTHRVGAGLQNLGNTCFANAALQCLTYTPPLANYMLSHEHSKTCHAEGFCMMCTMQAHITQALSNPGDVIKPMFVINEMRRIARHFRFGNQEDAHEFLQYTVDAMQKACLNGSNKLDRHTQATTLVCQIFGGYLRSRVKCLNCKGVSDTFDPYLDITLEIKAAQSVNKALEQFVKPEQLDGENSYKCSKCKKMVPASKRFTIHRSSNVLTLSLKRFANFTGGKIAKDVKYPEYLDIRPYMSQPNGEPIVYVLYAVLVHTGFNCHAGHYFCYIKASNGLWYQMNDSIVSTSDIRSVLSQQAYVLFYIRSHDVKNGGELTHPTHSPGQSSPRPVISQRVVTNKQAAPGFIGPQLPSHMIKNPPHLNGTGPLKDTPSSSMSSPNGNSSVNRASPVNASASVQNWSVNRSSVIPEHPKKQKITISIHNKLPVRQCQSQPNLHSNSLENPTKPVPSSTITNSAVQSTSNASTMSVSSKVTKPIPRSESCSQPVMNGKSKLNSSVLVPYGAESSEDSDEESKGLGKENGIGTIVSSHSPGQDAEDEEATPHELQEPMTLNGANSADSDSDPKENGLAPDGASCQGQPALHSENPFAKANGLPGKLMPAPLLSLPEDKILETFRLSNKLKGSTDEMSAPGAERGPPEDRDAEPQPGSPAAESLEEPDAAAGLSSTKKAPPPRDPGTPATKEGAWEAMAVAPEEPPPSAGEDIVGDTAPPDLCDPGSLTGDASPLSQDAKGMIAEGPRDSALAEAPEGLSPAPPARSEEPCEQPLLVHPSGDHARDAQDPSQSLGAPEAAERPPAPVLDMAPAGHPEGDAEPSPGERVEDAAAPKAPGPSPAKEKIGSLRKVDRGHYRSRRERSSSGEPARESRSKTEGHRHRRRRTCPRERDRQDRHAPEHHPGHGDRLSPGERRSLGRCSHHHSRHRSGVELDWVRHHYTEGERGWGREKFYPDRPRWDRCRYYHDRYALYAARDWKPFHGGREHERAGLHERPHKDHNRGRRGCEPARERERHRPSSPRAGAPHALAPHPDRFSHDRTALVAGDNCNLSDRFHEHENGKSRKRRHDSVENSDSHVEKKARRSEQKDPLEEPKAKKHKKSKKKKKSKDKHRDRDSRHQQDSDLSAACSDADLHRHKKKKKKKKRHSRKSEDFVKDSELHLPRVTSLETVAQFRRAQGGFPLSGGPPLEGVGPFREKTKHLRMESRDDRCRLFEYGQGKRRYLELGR
Summary of the method: (§1)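 Triplicate samples of HEK293T lysate, 495 µg each, received fragment at 200 µM or vehicle for 3 h, followed by Biotin-Ahx-Ub-VS (0.5 µM final) for 1 h. After NeutrAvidin enrichment of labelled DUBs and LysC/trypsin digestion, peptides were run by diaPASEF LC-MS/MS. The values are average log2 fragment/vehicle ratios from global-median-normalised Spectronaut label-free quantities, tested by unpaired t-test on proteins having ≥2 unique peptides.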

USP46 = USP46 (UniProt P62068)
Summary of the method: as §1

USP47 = molecular target: T2, USP47 (UniProt Q96K76)
T2 sequence (whole entry): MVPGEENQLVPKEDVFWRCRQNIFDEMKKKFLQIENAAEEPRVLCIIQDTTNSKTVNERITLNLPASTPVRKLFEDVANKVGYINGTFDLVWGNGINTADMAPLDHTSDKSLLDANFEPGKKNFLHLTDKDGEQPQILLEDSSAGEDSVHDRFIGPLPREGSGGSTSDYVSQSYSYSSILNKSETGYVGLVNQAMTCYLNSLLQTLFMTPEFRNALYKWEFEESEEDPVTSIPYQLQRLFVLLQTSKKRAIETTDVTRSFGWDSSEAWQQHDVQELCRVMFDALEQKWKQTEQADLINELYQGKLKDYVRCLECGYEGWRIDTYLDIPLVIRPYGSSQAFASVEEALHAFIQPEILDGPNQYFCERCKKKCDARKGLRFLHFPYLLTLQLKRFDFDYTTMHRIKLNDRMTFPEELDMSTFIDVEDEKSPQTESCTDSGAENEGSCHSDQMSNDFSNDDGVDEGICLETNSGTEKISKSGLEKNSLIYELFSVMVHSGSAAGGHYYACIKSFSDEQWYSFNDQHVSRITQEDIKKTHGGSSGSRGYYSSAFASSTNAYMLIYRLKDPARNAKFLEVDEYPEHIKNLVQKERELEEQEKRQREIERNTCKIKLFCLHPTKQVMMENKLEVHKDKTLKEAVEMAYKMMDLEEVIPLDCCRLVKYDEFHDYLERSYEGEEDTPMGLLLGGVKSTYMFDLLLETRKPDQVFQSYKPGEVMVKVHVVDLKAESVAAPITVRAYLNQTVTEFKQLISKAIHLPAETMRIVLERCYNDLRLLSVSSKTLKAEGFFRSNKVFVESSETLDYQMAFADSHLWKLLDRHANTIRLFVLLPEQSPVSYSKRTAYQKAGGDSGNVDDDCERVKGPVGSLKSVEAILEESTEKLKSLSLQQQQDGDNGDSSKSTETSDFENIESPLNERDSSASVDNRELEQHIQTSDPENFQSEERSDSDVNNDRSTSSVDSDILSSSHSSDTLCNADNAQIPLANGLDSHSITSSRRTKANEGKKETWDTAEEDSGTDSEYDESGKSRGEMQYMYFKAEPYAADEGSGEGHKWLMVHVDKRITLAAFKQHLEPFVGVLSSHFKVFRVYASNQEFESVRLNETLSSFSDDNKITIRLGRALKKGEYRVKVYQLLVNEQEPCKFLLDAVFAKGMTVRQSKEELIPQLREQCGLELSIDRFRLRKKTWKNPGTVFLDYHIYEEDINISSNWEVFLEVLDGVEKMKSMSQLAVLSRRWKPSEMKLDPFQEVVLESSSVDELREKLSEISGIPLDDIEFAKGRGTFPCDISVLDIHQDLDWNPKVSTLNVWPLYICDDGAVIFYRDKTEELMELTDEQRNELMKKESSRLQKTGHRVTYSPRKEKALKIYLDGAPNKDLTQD
Summary of the method: as §1

USP48 = molecular target: T3, USP48 (UniProt Q86UV5)
T3 sequence (whole entry): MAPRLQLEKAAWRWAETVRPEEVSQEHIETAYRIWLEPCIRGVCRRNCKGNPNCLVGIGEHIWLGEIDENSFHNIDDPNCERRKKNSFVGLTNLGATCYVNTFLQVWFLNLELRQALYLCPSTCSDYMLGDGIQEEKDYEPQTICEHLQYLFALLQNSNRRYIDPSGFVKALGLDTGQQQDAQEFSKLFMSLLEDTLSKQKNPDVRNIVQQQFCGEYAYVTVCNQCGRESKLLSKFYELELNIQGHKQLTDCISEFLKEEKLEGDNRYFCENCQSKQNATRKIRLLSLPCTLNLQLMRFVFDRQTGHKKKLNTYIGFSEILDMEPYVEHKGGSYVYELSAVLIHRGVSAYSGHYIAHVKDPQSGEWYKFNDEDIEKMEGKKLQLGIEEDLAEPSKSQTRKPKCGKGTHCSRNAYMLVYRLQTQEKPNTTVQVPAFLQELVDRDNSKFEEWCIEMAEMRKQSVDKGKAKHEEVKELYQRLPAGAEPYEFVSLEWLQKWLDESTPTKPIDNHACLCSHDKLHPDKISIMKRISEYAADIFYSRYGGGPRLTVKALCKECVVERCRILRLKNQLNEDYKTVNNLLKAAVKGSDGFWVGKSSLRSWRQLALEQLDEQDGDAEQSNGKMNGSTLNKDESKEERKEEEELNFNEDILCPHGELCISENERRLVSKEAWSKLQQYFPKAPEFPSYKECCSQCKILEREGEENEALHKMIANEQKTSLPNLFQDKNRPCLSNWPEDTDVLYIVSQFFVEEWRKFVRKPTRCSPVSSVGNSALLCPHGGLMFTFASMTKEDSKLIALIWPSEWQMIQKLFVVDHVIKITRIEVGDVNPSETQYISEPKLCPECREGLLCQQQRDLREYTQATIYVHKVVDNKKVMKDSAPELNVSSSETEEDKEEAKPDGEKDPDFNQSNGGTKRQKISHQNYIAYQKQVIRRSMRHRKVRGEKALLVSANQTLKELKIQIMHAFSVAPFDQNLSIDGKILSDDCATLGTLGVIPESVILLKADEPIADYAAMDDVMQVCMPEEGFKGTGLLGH
Summary of the method: as §1

USP5 = molecular target: T4, USP5 (UniProt P45974)
T4 sequence (whole entry): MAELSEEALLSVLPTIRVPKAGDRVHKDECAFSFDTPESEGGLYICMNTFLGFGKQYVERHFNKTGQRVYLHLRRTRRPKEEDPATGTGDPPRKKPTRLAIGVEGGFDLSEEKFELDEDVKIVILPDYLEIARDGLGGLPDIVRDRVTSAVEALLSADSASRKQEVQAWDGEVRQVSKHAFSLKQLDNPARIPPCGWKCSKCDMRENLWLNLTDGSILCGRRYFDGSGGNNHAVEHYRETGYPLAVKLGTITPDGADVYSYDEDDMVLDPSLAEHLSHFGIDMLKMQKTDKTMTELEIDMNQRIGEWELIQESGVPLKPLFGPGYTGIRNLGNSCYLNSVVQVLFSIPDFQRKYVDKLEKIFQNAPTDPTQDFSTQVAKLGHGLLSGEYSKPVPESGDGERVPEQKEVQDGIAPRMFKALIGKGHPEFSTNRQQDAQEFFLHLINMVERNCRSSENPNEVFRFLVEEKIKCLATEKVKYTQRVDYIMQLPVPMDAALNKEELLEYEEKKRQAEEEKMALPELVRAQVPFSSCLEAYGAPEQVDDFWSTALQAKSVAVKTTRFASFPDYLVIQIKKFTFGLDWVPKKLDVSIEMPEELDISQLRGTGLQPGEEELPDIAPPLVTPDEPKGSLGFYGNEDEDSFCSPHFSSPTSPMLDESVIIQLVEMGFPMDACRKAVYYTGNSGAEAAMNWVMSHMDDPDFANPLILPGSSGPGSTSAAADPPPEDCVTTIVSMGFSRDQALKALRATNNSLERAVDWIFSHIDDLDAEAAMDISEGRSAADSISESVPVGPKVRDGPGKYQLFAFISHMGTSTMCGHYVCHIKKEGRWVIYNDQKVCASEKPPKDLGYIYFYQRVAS
Summary of the method: as §1

USP54 = USP54 (UniProt Q70EL1)
Summary of the method: as §1

USP7 = USP7 (UniProt Q93009)
Summary of the method: as §1

USP8 = molecular target: T5, USP8 (UniProt P40818)
T5 sequence (whole entry): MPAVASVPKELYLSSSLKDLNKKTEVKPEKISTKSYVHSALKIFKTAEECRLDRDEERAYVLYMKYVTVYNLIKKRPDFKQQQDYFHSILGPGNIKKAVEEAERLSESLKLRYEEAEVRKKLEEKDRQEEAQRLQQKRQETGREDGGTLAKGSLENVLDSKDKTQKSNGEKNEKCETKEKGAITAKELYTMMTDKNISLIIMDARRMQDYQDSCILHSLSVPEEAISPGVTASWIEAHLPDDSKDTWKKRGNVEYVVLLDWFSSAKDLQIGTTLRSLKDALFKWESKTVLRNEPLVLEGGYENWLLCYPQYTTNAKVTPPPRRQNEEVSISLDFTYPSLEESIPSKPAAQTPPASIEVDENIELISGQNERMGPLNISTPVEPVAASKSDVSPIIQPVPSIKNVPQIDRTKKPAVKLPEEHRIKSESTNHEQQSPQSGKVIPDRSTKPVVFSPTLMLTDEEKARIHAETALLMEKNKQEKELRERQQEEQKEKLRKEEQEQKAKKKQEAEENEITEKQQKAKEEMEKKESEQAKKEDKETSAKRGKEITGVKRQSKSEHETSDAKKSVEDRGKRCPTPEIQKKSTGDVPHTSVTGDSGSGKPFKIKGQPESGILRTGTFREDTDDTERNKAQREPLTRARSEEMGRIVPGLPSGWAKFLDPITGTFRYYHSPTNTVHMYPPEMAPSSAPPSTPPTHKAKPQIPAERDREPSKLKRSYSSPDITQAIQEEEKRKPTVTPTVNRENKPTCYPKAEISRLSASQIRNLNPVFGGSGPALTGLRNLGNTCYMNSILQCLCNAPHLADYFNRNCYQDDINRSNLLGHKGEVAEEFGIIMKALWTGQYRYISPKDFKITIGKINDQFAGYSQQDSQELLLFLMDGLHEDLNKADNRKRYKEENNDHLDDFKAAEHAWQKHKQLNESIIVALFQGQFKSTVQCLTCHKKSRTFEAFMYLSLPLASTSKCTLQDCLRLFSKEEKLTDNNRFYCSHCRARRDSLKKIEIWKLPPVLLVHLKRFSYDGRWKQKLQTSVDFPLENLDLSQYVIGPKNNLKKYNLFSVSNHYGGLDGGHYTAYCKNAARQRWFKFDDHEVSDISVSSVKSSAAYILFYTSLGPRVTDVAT
Summary of the method: as §1

USP9X = USP9X (UniProt Q93008)
Summary of the method: as §1

UniProt O00487 = molecular target: UniProt O00487
Summary of the method: as §1

Measured: log2 ratio of Biotin-Ahx-Ub-VS probe labelling

USP7, sequence (Q93009 whole entry, looked up): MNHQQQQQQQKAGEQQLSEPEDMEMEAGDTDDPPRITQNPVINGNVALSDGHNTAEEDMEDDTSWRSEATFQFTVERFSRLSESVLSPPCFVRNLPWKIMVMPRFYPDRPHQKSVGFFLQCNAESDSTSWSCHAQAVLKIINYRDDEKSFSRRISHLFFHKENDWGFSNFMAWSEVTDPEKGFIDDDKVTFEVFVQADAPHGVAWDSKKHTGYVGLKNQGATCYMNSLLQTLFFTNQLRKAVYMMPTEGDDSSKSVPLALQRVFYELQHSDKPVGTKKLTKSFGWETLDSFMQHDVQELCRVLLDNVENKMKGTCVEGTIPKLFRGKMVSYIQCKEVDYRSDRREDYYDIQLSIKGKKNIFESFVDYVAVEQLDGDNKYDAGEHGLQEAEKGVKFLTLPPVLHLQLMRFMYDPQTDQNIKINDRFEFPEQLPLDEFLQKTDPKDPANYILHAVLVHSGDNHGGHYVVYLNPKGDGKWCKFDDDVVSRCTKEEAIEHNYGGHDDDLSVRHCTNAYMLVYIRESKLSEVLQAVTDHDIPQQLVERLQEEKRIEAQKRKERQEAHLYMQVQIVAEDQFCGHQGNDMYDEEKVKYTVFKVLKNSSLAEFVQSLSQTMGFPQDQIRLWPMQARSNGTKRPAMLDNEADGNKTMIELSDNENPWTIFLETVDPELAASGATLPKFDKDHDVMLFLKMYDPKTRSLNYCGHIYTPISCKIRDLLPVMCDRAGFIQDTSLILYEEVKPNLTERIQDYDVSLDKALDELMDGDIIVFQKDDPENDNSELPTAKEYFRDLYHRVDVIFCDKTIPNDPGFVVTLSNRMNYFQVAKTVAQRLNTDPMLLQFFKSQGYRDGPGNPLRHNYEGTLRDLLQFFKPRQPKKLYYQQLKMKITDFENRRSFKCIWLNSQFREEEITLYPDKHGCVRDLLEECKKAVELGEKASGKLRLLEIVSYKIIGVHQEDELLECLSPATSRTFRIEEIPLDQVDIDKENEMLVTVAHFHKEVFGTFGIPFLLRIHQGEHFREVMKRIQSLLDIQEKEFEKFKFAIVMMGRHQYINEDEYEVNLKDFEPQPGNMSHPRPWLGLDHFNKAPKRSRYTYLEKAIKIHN
UniProt O00487, sequence (O00487 whole entry): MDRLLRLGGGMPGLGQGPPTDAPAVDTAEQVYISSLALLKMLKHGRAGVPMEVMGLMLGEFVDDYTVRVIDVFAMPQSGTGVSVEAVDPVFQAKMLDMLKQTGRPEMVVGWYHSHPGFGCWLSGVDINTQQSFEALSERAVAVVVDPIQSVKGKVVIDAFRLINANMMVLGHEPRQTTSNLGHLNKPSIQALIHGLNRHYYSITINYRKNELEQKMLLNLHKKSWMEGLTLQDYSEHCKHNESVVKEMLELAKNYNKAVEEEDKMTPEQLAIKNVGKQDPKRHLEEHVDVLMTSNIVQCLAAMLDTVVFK
USP54, sequence (Q70EL1 whole entry): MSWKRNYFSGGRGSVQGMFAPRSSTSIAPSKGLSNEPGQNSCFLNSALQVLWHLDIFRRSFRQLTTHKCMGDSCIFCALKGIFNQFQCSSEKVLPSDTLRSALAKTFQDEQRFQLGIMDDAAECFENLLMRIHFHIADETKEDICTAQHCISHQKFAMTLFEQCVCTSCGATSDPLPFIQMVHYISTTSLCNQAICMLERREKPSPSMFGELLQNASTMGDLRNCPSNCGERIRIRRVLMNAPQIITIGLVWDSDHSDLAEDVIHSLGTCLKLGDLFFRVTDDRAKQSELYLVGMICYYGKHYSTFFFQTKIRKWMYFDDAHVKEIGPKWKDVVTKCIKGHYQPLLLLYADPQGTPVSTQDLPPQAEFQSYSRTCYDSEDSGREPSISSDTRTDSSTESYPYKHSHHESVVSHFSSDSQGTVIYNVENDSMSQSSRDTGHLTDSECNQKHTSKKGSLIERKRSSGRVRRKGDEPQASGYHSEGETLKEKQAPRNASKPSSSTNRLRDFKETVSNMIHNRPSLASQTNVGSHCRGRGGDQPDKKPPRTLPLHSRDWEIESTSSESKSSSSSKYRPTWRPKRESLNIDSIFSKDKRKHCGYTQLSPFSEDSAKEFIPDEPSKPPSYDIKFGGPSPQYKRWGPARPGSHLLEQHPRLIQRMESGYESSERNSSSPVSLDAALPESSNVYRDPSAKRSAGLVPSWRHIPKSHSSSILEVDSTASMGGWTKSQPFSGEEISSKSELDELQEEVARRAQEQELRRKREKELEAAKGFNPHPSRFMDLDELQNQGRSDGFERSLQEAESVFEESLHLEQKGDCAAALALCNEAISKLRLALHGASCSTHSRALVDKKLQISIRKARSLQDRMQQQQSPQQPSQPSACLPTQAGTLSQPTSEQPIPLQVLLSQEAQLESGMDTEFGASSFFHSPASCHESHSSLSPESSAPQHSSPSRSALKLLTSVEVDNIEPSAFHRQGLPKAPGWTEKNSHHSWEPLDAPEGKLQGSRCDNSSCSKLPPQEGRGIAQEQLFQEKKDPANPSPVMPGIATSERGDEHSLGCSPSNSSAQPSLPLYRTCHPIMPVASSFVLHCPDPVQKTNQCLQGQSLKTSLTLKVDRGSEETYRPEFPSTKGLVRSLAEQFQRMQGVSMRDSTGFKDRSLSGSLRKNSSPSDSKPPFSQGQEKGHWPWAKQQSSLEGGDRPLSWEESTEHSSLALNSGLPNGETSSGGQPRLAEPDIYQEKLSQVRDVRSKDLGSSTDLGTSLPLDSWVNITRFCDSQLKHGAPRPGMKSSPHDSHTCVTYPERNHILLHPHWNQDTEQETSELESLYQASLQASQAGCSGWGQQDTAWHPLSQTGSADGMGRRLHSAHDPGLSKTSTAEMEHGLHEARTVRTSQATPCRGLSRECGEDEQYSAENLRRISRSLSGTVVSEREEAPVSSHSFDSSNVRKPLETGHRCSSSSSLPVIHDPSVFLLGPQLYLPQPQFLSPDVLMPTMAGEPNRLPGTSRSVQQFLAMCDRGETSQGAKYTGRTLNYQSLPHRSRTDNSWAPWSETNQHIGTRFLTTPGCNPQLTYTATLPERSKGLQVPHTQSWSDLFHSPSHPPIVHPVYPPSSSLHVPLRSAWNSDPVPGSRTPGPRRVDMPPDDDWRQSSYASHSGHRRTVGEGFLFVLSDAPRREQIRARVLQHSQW
USP46, sequence (P62068 whole entry): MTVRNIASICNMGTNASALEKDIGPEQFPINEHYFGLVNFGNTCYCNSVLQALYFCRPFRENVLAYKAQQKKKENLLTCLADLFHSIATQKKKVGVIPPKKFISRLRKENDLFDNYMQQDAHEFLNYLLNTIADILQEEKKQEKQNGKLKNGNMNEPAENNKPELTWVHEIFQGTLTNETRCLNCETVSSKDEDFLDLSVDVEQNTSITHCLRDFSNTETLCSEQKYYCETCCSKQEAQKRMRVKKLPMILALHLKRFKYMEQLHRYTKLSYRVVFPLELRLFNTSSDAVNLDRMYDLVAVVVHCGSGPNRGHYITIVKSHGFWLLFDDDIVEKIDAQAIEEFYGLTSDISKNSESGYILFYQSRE

O=C(CCl)Nc1cccc(NC(=O)c2ccccc2)c1
inactive: USP42 0.808 | USP46 0.291 | USP47 -0.303 | USP48 -0.0133 | USP5 0.0977 | USP54 -0.543 | USP7 0.0734 | USP8 0.244 | USP9X 0.246 | UniProt O00487 0.00956
